Assay in all cases: DAPPL (digital affinity profiling via proximity ligation, sequencing); 10 mM Tris-HCl pH 7.5, 50 mM NaCl, 1 mM DTT, 4% glycerol, room temperature, 30 min; GST-TFs on glutathione beads, 16-mer random dsDNA library, 0.1% formaldehyde crosslink after washing; high values mean tight binding
The target of one test is T1, FEV (Homo sapiens, UniProt Q99581 1-238).
T1 sequence: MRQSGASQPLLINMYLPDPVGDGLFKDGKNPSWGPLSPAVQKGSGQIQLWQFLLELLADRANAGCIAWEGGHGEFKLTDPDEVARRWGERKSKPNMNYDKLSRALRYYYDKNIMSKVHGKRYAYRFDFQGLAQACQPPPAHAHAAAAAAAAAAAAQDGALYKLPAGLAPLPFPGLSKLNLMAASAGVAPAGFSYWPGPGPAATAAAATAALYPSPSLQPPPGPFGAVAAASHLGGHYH
To be noted: protein: recombinant; tags: N-terminal GST; dsDNA, one strand shown. In short, it runs like this:
(§1)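 Human transcription factors fused to GST were expressed in yeast, captured on glutathione beads, given DNA barcodes and pooled with a GST-only negative control. Pools were incubated with 200 nmole of a 16-mer random double-stranded DNA library in Tris/NaCl/DTT/glycerol buffer at room temperature for 30 min. They were then washed, crosslinked with 0.1% formaldehyde, proximity-ligated (BsaI/T4 ligase, 1 h, 37 °C), PCR-amplified and sequenced on an Illumina NextSeq500. Binding signal is each 6-mer's read frequency for a factor divided by its frequency for the GST control.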

In another test the target is ETV5 (Homo sapiens, UniProt P41161 1-510). Particulars: protein: recombinant; tags: N-terminal GST; dsDNA, one strand shown. In outline: as §1
Another test has as its target HSF1 (Homo sapiens, UniProt Q00613 1-529). Particulars: protein: recombinant; tags: N-terminal GST; chain copies: 3; dsDNA, one strand shown. In short, it runs like this: as §1
The target in another test is T2, SPIC (Homo sapiens, UniProt Q8N5J4 1-248).
T2 sequence: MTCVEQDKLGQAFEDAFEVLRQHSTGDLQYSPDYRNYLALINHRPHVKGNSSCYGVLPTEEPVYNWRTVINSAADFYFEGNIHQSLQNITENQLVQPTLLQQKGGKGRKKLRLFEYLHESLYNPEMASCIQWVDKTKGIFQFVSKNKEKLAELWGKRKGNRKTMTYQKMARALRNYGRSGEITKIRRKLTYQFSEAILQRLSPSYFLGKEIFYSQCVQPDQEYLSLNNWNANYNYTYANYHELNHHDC
Particulars: protein: recombinant; tags: N-terminal GST; dsDNA, one strand shown. In short, it runs like this:
as §1

Another test deals with ELF4 (Homo sapiens, UniProt Q99607 1-663). Particulars: protein: recombinant; tags: N-terminal GST; dsDNA, one strand shown. In short, it runs like this:
as §1

The target of another test is T3, ELK4 (Homo sapiens, UniProt P28324-2 1-405).
T3 sequence: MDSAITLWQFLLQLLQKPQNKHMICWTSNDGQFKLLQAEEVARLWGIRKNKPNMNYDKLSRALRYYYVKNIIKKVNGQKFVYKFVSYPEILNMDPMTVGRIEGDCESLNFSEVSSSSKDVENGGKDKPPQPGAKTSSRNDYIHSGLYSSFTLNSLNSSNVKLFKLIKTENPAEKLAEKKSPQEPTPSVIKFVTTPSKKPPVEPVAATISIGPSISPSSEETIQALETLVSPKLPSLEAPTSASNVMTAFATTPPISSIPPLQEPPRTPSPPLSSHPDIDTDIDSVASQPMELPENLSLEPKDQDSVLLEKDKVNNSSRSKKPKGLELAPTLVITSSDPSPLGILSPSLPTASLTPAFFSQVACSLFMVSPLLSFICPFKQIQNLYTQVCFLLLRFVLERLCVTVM
To be noted: protein: recombinant; tags: N-terminal GST; dsDNA, one strand shown. In outline: as §1

A further test concerns the target T4, ETV2 (Homo sapiens, UniProt O00321 1-342).
T4 sequence: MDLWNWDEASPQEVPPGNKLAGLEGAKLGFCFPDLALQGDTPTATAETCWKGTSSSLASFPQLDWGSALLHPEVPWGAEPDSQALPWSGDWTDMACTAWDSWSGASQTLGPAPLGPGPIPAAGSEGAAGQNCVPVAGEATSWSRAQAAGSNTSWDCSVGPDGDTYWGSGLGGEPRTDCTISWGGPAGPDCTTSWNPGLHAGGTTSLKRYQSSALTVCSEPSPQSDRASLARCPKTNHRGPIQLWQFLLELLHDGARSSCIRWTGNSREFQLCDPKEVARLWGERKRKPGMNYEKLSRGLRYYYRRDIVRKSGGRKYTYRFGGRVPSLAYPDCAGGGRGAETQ
Particulars: protein: recombinant; tags: N-terminal GST; dsDNA, one strand shown. In outline: as §1

The target in a further test is T5, ELF3 (Homo sapiens, UniProt P78545 1-371).
T5 sequence: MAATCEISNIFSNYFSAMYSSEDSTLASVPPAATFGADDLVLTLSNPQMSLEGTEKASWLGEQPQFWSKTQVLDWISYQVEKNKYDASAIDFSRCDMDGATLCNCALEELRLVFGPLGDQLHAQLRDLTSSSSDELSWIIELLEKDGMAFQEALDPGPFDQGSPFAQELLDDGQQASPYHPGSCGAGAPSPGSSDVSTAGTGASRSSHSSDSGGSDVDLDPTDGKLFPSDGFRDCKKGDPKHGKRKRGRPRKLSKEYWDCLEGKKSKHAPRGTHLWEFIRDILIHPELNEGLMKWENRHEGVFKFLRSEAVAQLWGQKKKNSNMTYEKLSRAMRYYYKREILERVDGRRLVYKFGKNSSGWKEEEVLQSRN
Particulars: protein: recombinant; tags: N-terminal GST; dsDNA, one strand shown. In short, it runs like this:
as §1

The next test has as its target CRX (Homo sapiens, UniProt O43186 1-299). To be noted: protein: recombinant; tags: N-terminal GST; dsDNA, one strand shown. In short, it runs like this:
as §1

In a further test the target is ETV1 (Homo sapiens, UniProt P50549 1-477). Particulars: protein: recombinant; tags: N-terminal GST; dsDNA, one strand shown. In short, it runs like this: as §1
The next test has as its target T6, ERF (Homo sapiens, UniProt P50548 1-548).
T6 sequence: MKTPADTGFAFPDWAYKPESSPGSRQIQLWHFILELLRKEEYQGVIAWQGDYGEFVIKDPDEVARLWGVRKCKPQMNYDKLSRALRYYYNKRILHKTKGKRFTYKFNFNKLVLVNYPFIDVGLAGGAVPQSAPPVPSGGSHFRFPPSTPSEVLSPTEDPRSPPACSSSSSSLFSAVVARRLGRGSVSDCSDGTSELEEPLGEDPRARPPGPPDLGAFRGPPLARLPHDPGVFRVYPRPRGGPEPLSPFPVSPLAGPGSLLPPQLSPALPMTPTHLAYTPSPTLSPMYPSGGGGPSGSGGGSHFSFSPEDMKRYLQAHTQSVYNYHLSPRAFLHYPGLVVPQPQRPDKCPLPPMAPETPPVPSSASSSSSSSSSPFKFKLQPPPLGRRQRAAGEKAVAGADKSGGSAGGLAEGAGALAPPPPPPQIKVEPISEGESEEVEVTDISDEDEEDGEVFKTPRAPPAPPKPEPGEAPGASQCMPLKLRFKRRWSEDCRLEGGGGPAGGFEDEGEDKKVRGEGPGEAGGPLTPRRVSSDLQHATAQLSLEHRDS
To be noted: protein: recombinant; tags: N-terminal GST; dsDNA, one strand shown. In outline:
as §1

A further test has as its target T7, ETV3L (Homo sapiens, UniProt Q6ZN32 1-361).
T7 sequence: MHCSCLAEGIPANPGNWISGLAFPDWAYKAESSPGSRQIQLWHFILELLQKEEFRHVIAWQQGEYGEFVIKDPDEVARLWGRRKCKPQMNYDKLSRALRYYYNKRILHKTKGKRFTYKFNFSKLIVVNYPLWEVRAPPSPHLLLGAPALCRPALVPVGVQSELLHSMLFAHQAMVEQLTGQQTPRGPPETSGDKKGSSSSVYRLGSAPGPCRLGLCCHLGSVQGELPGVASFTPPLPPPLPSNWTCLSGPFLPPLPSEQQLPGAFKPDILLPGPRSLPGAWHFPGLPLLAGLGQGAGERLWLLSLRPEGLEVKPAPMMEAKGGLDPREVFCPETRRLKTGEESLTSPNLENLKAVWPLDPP
To be noted: protein: recombinant; tags: N-terminal GST; dsDNA, one strand shown. In short, it runs like this: as §1

A further test concerns the target T8, ETS2 (Homo sapiens, UniProt P15036 1-469).
T8 sequence: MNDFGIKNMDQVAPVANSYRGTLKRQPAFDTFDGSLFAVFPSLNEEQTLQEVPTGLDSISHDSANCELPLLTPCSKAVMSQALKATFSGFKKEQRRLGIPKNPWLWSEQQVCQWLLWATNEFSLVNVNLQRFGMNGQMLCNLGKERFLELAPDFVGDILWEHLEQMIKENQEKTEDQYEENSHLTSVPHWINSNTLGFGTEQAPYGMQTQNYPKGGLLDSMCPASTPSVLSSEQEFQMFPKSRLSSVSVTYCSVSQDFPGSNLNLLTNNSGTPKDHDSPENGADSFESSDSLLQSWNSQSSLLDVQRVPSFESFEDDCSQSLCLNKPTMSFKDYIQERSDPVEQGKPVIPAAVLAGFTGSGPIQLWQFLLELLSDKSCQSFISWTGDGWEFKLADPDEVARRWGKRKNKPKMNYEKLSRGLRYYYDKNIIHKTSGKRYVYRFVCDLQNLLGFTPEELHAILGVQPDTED
To be noted: protein: recombinant; tags: N-terminal GST; dsDNA, one strand shown. In outline:
as §1

A further test has as its target T9, SPDEF (Homo sapiens, UniProt O95238 1-335).
T9 sequence: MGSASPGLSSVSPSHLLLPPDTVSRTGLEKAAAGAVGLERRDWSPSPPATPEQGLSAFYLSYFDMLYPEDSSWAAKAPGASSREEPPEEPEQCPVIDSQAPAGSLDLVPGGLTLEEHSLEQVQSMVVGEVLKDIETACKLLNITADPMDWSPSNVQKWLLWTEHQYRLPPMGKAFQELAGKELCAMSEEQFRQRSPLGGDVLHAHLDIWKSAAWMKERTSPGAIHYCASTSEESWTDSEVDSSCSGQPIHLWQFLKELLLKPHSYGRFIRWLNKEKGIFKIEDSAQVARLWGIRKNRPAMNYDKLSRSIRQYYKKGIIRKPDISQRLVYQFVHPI
Particulars: protein: recombinant; tags: N-terminal GST; dsDNA, one strand shown. In short, it runs like this:
as §1

For the next test, the target named is T10, ETV7 (Homo sapiens, UniProt Q9Y603 1-341).
T10 sequence: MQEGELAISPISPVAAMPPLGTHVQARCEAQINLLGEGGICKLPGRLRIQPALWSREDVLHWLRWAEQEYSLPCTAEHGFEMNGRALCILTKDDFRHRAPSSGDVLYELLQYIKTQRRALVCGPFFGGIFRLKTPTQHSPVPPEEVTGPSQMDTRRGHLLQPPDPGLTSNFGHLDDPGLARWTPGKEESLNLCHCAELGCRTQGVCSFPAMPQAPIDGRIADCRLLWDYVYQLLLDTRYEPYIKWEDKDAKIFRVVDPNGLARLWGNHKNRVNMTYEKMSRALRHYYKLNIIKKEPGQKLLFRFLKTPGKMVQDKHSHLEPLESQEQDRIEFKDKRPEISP
Particulars: protein: recombinant; tags: N-terminal GST; dsDNA, one strand shown. In outline: as §1

In a further test the target is T11, ELF5 (Homo sapiens, UniProt Q9UKW6-2 1-255).
T11 sequence: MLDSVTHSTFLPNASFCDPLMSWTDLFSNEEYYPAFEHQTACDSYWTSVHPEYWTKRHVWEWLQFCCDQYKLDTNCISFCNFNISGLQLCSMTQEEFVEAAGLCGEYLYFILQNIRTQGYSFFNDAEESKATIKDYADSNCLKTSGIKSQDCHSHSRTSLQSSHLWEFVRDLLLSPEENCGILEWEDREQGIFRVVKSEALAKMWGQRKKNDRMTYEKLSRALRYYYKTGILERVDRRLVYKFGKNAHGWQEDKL
Particulars: protein: recombinant; tags: N-terminal GST; dsDNA, one strand shown. In outline: as §1

The target in the next test is T12, ETV3 (Homo sapiens, UniProt P41162-2 1-143).
T12 sequence: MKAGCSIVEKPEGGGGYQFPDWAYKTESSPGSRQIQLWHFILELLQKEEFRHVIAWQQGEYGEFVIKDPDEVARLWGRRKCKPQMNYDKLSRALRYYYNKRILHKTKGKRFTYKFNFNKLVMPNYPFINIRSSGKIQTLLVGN
Particulars: protein: recombinant; tags: N-terminal GST; dsDNA, one strand shown. In short, it runs like this:
as §1

Another test concerns the target ETV6 (Homo sapiens, UniProt P41212 1-452). To be noted: protein: recombinant; tags: N-terminal GST; dsDNA, one strand shown. In outline:
as §1

The results in this text go back to publication PMC7862700, “An all-to-all approach to the identification of sequence-specific readers for epigenetic DNA modifications on cytosine”.

HSF1, sequence (Q00613 whole entry): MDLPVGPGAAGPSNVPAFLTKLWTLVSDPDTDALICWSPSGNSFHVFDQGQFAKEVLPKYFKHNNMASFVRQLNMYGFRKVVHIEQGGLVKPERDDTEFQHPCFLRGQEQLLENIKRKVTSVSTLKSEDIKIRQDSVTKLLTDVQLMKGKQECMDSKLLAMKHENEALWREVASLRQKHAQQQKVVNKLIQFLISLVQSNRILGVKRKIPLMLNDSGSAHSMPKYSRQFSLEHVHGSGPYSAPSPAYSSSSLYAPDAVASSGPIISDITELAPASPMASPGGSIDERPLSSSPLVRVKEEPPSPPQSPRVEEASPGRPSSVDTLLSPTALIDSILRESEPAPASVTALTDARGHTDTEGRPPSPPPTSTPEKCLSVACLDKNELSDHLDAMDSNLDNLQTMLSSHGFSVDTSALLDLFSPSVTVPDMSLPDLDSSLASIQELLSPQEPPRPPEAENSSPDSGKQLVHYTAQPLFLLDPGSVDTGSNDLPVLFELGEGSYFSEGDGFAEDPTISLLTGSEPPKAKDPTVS
ETV6, sequence (P41212 whole entry): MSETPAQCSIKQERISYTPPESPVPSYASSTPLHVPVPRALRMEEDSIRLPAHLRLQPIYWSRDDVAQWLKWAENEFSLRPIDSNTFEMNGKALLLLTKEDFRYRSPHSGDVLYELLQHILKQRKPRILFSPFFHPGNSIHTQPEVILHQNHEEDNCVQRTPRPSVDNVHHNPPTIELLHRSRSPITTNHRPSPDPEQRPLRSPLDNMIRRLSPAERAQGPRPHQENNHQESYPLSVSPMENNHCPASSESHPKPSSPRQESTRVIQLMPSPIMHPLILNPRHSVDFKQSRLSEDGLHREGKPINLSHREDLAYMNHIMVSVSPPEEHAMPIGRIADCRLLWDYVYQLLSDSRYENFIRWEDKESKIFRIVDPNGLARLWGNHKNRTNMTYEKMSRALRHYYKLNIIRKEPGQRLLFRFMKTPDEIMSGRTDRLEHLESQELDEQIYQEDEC
ETV1, sequence (P50549 whole entry): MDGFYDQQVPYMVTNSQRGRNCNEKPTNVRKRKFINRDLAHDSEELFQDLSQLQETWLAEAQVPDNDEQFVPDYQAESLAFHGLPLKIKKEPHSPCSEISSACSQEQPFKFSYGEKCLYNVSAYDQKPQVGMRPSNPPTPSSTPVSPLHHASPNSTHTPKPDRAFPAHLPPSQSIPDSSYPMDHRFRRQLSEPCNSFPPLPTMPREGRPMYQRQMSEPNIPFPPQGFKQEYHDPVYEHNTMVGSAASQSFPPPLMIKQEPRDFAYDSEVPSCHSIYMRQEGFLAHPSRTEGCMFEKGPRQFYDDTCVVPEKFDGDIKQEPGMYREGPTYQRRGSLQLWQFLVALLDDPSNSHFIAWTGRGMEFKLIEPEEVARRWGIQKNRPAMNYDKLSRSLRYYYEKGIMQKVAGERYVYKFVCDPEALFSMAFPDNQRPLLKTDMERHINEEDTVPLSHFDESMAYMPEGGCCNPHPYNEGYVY
ELF4, sequence (Q99607 whole entry): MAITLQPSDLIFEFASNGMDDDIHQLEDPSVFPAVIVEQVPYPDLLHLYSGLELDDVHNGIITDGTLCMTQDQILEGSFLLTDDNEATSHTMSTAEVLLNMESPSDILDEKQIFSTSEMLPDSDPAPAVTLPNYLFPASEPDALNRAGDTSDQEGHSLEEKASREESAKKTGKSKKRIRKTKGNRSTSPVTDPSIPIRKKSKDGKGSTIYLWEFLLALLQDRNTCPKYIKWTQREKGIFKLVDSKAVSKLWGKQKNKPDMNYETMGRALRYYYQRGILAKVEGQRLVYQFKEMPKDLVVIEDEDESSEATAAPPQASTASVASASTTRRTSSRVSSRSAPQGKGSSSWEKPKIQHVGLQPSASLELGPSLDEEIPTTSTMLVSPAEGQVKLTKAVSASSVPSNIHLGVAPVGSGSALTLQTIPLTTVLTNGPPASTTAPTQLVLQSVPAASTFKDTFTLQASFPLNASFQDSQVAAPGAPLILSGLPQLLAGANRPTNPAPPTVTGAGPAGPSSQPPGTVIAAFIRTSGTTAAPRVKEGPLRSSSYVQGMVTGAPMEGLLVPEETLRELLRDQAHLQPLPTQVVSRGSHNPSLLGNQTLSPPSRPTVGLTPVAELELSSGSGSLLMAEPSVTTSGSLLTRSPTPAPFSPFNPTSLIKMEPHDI
ETV5, sequence (P41161 whole entry): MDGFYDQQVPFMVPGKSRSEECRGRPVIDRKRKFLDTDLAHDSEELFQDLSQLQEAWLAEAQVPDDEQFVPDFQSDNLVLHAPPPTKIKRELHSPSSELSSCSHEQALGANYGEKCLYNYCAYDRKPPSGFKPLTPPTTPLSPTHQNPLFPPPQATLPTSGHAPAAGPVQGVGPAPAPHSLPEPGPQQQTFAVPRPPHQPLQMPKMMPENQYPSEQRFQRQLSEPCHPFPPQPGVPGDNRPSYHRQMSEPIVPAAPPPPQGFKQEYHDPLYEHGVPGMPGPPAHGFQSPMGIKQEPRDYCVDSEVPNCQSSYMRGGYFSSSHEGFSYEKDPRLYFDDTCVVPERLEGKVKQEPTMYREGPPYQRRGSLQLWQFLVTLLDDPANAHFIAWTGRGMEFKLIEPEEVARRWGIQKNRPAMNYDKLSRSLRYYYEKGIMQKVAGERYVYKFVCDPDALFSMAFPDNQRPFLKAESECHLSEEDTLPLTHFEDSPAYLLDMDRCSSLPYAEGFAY
CRX, sequence (O43186 whole entry): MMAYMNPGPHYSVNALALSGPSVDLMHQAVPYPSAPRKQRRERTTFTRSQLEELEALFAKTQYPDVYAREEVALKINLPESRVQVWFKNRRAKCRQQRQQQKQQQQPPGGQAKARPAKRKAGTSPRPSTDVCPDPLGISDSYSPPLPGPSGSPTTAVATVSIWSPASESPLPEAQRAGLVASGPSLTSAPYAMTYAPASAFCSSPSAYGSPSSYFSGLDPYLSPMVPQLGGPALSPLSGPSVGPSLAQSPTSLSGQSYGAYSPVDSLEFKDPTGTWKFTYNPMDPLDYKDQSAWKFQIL

As to CCGCTC, the binding signal in the test with FEV is 1.61 fold enrichment (6-mer frequency, TF over GST control); in the test with ETV5, 1.46 fold enrichment (6-mer frequency, TF over GST control); in the test with HSF1, 1.24 fold enrichment (6-mer frequency, TF over GST control); in the test with SPIC it was 1.53 fold enrichment (6-mer frequency, TF over GST control); with ELF4, 1.6 fold enrichment (6-mer frequency, TF over GST control); with ELK4 it was 1.65 fold enrichment (6-mer frequency, TF over GST control). For the same sequence, the binding signal with ETV2 was 1.52 fold enrichment (6-mer frequency, TF over GST control); with ELF3, 1.54 fold enrichment (6-mer frequency, TF over GST control); with CRX, 1.21 fold enrichment (6-mer frequency, TF over GST control); with ETV1, 1.45 fold enrichment (6-mer frequency, TF over GST control); with ERF it was 1.66 fold enrichment (6-mer frequency, TF over GST control); with ETV3L it was 1.74 fold enrichment (6-mer frequency, TF over GST control). Moreover, the binding signal with ETS2 was 1.54 fold enrichment (6-mer frequency, TF over GST control); in the test with SPDEF it was 1.44 fold enrichment (6-mer frequency, TF over GST control); in the test with ETV7 it was 1.42 fold enrichment (6-mer frequency, TF over GST control); with ELF5, 1.53 fold enrichment (6-mer frequency, TF over GST control); with ETV3, 1.46 fold enrichment (6-mer frequency, TF over GST control); with ETV6, 1.32 fold enrichment (6-mer frequency, TF over GST control).
